Values joined by “and” are separate entries in the source; they are usually repeats but may differ in a detail not shown here. Equal entries are not always repeated. Inconclusive results are not listed. A number with no mark means an inactive call. Active and inactive are the calls of the source. The call rests on the fitted dose curve; in most records, active means well fitted activation curve with a large enough effect; inconclusive means small, poorly fitted or top-dose-only effect; inactive means no such curve, though single readings can be large or run the other way.
These compounds were tested against Cellular tumor antigen p53 (Homo sapiens) (UniProt P04637) (assay: Primary qHTS for small molecule compounds that upregulate eGFP-tagged delta133p53alpha (in N-terminal) cells. (AID 2060322; further: nearly all actives have a fitted effect of over 75% in size;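 on activation: cells pre-induced with doxycycline then dosed without doxycycline; series mostly up to about 56 µM; 0% = DMSO vehicle and 100% = reference activator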)). Conditions: NCI-H358 eGFP-delta133p53alpha fluorescence, 24 h; activation: hits give high values.
Cellular tumor antigen p53 (Homo sapiens), sequence (P04637 whole entry, looked up): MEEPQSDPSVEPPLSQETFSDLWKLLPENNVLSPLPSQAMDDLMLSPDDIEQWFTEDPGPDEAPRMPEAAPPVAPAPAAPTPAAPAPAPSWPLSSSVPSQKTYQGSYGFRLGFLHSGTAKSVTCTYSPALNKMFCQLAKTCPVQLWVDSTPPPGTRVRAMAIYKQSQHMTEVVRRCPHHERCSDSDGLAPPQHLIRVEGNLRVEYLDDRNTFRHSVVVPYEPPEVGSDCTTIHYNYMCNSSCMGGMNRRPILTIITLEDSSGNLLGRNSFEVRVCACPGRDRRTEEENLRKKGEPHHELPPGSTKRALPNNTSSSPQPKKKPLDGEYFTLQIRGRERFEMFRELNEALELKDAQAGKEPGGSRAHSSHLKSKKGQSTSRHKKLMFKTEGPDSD
Outline: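 NCI-H358 cells pre-induced 24 h with 10 ng/ml doxycycline for eGFP-delta133p53alpha, plated dox-free and exposed 24 h at 37C to titrated compounds. Fixed, Hoechst-stained; gated GFP peak intensity by laser scanning cytometry, normalized to DMSO (0%) and 57.5 uM 5-azacytidine (100%).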
Potency means the concentration at half of the fitted maximal effect.

Row | Structure (SMILES) | activation | Potency
1 | Oc1ccccc1C=NCc1ccccc1 | -19.2% | –
2 | C=CCNc1c(O)cc2c(O)c1C[C@@H](C)C[C@H](OC)[C@@H](O)[C@@H](C)C=C(C)[C@H](OC(N)=O)[C@@H](OC)C=CC=C(C)C(=O)N2 | 1.58% | –
3 | COc1cc(OC)cc(-c2ccc3ncc4ccc(=O)n(-c5ccc(N6CCNCC6)c(C(F)(F)F)c5)c4c3c2)c1 | -7.04% | –
4 | CC(=O)N(c1onc(C)c1C)S(=O)(=O)c1ccc(N)cc1 | -0.565% | –
5 | Cc1cccn2c(=O)c(-c3nnn[nH]3)cnc12 | -7.34% | –
6 | O=C(O)c1ccccc1Nc1cccc(C(F)(F)F)c1 | -19.8% | –
7 | CC(=O)NC(=O)c1ccccc1O | 1.69% | –
8 | COC(=O)[C@]12CCC(C)(C)C[C@@H]1[C@@H]1C(=O)C=C3[C@@]4(C)C=C(C#N)C(=O)C(C)(C)[C@@H]4CC[C@@]3(C)[C@]1(C)CC2 | – | 10.9 µM (active)
9 | CCOC(=O)C(C#N)=C(c1ccccc1)c1ccccc1 | -3.35% | –
10 | OC[C@H]1O[C@@H](Oc2cc(O)cc(C=Cc3ccc(O)cc3)c2)[C@H](O)[C@@H](O)[C@H]1O | 9.98% | –
11 | NC(=O)NN=Cc1ccc([N+](=O)[O-])o1 | 13.5% | –
12 | CNCc1ccccc1 | 6.21% | –
13 | CCc1cccc2c(CCO)c[nH]c12 | -27.7% | –
14 | O=C1OC(c2ccc(O)cc2)(c2ccc(O)cc2)c2ccccc21 | 10.7% | –
15 | CCOC(=O)[C@H](CCc1ccccc1)N[C@@H](C)C(=O)N1CCCC1C(=O)O (stereo not given in full) | -2.61% | –
16 | Cc1cccc(C)c1NC(=O)c1ccc(N)cc1 | -2.82% | –
17 | CC(=O)[C@@]1(O)CC[C@H]2[C@@H]3C[C@H](C)C4=CC(=O)C=C[C@]4(C)[C@@]3(F)[C@@H](O)C[C@@]21C | -11.7% | –
18 | O=C1NC(=O)C(=Cc2ccc3nccc(-c4ccncc4)c3c2)S1 | 3.34% | –
19 | CC=C(C)C(=O)O[C@H]1C(C)=C[C@]23C(=O)[C@@H](C=C(CO)[C@@H](O)[C@]12O)[C@H]1[C@@H](C[C@H]3C)C1(C)C | 20.2% | –
20 | CCC[C@H](N[C@@H](C)C(=O)N1[C@H](C(=O)O)C[C@@H]2CCCC[C@@H]21)C(=O)OCC | -15.3% | –

Row | Structure (SMILES) | activation | Potency
21 | Cc1ccc(S(=O)(=O)NC(=O)NC2CCCC2)cc1 | 23.2% | –
22 | CC[N+](C)(CC)CCOC(=O)C(O)(c1ccccc1)C1CCCCC1 (stereo not given) | -16.7% | –
23 | Nc1ccc(S(=O)(=O)c2ccc(N)cc2)cc1 | 7.53% | –
24 | COC(=O)c1ccc(NC(C)=O)cc1OC | -12.6% | –
25 | C[N+](C)(C)CC(O)CC(=O)[O-] (stereo not given) | 7.53% | –
26 | Cc1nc(C2CCCCC2)c(-c2ccc(S(N)(=O)=O)c(F)c2)o1 | 19.2% | –
27 | CCN1CC(CCN2CCOCC2)C(c2ccccc2)(c2ccccc2)C1=O (stereo not given) | 5.08% | –
28 | CN(C)[C@@H](CCOc1cccc2ccccc12)c1ccccc1 | 8.7% | –
29 | O=C(O)CCNC(=O)c1ccccc1 | -12.6% | –
30 | O=C(C=Cc1ccc(O)cc1)c1ccc(O)cc1O | -12.8% | –
31 | O=C(CCCCC(=O)Nc1c(I)cc(I)c(C(=O)O)c1I)Nc1c(I)cc(I)c(C(=O)O)c1I | 2.82% | –
32 | Cc1ccc(CCn2c3c(c4cc(Cl)ccc42)CN(C)CC3)cn1 | -20.9% | –
33 | O=C(O)C(S)C(S)C(=O)O (stereo not given) | -37.9% | –
34 | Nc1cccc2c1CN(C1CCC(=O)NC1=O)C2=O (stereo not given) | 21.6% and -10.9% | –
35 | CCCOC(=O)c1ccc(O)cc1 | -10% | –
36 | COc1ccccc1N1CCN(CCCCNC(=O)c2ccc(-c3ccc(C(C)=O)cc3)cc2)CC1 | -10.9% | –
37 | CC(CNC1CCCCC1)OC(=O)c1ccccc1 (stereo not given) | -9.21% | –
38 | Cc1cc(C)c(NC(=O)CN(CC(=O)O)CC(=O)O)c(C)c1Br | -11.9% | –
39 | CC(C)CCCC(C)CCCC(C)CCCCC(C)CCCC(C)CCCC(C)C (stereo not given) | 14.1% | –
40 | CC(C)(C)C1CCC(CC2=C(O)c3ccccc3C(=O)C2=O)CC1 (stereo not given) | -11.9% | –
